# Laboratory results: the supplement of paper PMC11732987, “Enantioselective OTUD7B fragment discovery through chemoproteomics screening and high-throughput optimisation” (Communications Chemistry, 2025)
# Unmarked numbers belong to inactive results.
# Tests used:
# Experiment in all cases: log2 ratio of Biotin-Ahx-Ub-VS probe labelling (fragment/DMSO); higher = less target engagement (more negative = stronger competition), active = hit call of the paper (q ≤ 0.05, log2 ratio ≤ -1)
# Settings in all cases: compound concentration: 200 uM; treatment time: 3 h
# [1] = molecular target: T1, OTUD6B (UniProt Q8N6M0)
# T1 sequence (whole entry): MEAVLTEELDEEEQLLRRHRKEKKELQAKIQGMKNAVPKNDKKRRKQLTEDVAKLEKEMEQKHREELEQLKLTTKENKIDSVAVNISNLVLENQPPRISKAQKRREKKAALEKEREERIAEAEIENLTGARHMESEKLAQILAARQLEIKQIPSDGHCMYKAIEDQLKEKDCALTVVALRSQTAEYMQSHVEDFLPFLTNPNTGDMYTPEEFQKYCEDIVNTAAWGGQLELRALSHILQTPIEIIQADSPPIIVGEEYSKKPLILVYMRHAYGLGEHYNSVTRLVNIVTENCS
# In short: (§1)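 Triplicate samples of HEK293T lysate, 495 µg each, received fragment at 200 µM or vehicle for 3 h, followed by Biotin-Ahx-Ub-VS (0.5 µM final) for 1 h. After NeutrAvidin enrichment of labelled DUBs and LysC/trypsin digestion, peptides were run by diaPASEF LC-MS/MS. The values are average log2 fragment/vehicle ratios from global-median-normalised Spectronaut label-free quantities, tested by unpaired t-test on proteins having ≥2 unique peptides.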
# [2] = molecular target: T2, OTUD7B (UniProt Q6GQQ9)
# T2 sequence (whole entry): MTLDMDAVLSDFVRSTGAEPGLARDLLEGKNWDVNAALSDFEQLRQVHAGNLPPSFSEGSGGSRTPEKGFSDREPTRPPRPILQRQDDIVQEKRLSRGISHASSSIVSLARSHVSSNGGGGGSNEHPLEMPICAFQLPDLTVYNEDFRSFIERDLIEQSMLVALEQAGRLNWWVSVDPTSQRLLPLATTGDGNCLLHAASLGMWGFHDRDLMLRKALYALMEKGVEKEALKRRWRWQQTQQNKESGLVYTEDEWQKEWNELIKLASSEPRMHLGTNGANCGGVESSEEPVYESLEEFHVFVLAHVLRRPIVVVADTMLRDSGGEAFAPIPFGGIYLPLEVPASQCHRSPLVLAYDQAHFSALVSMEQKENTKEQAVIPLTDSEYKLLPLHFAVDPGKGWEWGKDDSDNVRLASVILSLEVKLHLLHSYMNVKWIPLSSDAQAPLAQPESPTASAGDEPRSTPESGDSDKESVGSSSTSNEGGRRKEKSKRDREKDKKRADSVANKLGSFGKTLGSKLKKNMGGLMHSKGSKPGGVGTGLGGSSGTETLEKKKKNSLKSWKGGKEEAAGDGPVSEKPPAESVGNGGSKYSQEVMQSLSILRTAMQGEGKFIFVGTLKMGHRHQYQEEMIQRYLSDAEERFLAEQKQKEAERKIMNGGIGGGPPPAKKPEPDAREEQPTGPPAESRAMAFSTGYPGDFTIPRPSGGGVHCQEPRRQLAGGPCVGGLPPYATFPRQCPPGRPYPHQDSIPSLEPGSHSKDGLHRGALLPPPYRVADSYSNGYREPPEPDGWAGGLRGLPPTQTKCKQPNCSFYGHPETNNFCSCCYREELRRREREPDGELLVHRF
# In short: as §1
# [3] = molecular target: PRPF8 (UniProt Q6P2Q9)
# In short: as §1
# [4] = molecular target: T3, PSMD7 (UniProt P51665)
# T3 sequence (whole entry): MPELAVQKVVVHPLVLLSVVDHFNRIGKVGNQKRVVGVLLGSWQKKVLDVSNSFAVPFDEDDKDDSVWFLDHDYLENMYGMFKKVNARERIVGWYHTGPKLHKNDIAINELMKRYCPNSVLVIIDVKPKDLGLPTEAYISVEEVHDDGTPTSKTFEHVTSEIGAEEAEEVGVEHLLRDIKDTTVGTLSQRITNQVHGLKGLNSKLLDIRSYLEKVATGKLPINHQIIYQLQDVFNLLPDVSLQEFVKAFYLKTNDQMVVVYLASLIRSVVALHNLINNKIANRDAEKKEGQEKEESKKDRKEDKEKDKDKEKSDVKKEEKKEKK
# In short: as §1
# [5] = molecular target: UCHL1 (UniProt P09936)
# In short: as §1
# [6] = molecular target: T4, UCHL3 (UniProt P15374)
# T4 sequence (whole entry): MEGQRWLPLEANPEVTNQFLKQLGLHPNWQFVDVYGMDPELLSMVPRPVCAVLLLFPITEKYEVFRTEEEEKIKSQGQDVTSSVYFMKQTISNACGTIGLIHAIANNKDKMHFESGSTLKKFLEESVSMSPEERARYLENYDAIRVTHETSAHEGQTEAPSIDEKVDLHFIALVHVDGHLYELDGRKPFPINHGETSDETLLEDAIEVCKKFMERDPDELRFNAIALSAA
# In short: as §1
# [7] = molecular target: T5, UCHL5 (UniProt Q9Y5K5)
# T5 sequence (whole entry): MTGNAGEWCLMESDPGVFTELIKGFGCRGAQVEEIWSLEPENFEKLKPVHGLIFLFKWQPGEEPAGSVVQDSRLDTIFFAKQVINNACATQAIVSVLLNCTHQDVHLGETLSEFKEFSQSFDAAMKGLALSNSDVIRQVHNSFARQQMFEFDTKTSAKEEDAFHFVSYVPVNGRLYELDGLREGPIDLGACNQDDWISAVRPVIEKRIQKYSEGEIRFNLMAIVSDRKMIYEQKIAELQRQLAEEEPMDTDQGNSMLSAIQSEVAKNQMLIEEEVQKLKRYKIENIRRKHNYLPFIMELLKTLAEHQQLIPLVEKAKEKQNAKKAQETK
# In short: as §1
# [8] = molecular target: USP10 (UniProt Q14694)
# In short: as §1
# [9] = molecular target: T6, USP15 (UniProt Q9Y4E8)
# T6 sequence (whole entry): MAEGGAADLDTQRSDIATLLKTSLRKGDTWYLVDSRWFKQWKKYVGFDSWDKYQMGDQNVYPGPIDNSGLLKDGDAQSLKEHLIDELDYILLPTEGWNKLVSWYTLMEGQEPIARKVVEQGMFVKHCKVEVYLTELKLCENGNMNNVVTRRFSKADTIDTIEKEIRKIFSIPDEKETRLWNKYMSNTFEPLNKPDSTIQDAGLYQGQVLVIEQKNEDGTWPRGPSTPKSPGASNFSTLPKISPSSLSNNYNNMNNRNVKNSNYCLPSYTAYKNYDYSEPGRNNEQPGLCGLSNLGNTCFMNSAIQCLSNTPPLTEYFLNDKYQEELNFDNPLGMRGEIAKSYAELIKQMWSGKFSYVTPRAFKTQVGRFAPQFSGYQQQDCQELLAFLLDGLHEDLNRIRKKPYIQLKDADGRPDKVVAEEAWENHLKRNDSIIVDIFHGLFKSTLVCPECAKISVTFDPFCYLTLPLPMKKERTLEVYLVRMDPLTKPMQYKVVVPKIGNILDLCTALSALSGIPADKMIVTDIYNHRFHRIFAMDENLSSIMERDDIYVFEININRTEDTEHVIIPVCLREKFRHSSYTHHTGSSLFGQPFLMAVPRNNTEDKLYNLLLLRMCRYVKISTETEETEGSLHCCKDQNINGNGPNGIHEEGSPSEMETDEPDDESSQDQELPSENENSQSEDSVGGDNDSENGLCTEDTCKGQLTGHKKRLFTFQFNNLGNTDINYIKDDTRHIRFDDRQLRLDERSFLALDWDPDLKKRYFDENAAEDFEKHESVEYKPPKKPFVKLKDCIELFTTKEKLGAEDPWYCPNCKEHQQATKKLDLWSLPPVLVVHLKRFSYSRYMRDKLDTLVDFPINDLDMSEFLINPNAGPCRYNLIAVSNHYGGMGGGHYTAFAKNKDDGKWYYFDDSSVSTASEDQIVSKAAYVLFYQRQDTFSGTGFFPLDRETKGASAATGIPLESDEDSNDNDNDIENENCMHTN
# In short: as §1
# [10] = molecular target: USP16 (UniProt Q9Y5T5)
# In short: as §1
# Chain of USP16 (Q9Y5T5 whole entry, looked up): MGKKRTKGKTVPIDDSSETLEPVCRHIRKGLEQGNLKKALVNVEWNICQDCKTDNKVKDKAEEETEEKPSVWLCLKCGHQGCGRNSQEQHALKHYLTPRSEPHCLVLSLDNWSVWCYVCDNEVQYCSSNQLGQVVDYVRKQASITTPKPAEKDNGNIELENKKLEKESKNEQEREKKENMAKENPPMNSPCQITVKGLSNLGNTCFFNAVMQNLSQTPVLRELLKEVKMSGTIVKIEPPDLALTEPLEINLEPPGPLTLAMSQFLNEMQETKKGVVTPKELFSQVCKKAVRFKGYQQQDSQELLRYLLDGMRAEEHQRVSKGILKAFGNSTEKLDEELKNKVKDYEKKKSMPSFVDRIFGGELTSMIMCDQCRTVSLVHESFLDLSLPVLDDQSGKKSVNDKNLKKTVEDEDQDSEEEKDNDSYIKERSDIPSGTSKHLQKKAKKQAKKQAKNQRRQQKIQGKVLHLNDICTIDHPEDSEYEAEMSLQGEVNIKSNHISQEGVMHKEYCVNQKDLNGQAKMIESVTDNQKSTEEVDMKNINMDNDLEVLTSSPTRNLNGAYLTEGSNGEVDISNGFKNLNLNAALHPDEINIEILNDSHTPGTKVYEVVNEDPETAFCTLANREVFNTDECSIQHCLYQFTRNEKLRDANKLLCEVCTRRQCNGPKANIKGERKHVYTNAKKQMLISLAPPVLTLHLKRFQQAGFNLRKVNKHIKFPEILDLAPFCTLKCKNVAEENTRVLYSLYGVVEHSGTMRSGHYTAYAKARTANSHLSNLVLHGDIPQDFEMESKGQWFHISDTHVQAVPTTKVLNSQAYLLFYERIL
# Chain of UCHL1 (P09936 whole entry, looked up): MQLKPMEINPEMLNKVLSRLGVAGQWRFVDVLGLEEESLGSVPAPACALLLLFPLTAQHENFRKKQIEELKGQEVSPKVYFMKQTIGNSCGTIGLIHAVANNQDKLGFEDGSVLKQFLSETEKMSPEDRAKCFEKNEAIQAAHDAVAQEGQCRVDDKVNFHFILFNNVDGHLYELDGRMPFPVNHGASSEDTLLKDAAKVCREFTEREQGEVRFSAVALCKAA
# Chain of USP10 (Q14694 whole entry): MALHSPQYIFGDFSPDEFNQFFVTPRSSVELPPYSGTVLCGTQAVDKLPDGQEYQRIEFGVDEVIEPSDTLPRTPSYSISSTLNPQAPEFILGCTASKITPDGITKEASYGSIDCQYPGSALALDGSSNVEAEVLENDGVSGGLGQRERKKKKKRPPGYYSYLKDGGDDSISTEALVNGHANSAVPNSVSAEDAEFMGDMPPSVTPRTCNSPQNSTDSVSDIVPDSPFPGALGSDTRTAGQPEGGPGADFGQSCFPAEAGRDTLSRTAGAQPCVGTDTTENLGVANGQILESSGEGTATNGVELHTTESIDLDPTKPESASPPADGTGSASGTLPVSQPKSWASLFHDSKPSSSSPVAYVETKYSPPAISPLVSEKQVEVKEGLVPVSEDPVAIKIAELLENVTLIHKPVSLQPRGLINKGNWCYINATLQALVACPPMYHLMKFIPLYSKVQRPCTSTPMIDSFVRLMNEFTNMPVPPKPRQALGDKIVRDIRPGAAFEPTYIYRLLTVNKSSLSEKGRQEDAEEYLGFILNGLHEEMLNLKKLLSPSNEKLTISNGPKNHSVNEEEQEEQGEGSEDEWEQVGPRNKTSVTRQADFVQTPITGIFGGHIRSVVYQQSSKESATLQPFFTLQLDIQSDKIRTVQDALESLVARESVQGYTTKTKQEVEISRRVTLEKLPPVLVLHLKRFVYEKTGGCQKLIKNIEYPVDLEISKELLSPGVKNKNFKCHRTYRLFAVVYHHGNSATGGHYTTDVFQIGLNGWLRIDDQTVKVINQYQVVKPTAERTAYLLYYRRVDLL
compound,measurement,setting,value
O=C(CCl)NC1CCCCNC1=O (stereo not given),log2 ratio of Biotin-Ahx-Ub-VS probe labelling,[1],-0.522
same,log2 ratio of Biotin-Ahx-Ub-VS probe labelling,[2],-0.212
same,log2 ratio of Biotin-Ahx-Ub-VS probe labelling,[3],-0.0633
same,log2 ratio of Biotin-Ahx-Ub-VS probe labelling,[4],-0.0971
same,log2 ratio of Biotin-Ahx-Ub-VS probe labelling,[5],-1.46 (active)
same,log2 ratio of Biotin-Ahx-Ub-VS probe labelling,[6],0.241
same,log2 ratio of Biotin-Ahx-Ub-VS probe labelling,[7],-0.137
same,log2 ratio of Biotin-Ahx-Ub-VS probe labelling,[8],-0.269
same,log2 ratio of Biotin-Ahx-Ub-VS probe labelling,[9],-0.252
same,log2 ratio of Biotin-Ahx-Ub-VS probe labelling,[10],-0.792
